Laboratory results from PubChem BioAssay (NCATS).
Values joined by “and” are separate entries in the source; they are usually repeats but may differ in a detail not shown here. Equal entries are not always repeated. Records with an inconclusive call do not appear. Active and inactive are the calls of the source. Unless noted, the call rests on the fitted dose curve.

How the values were obtained:
[1] = target: Cytochrome P450 3A4 (Homo sapiens) (UniProt P08684); assay: qHTS Assay for Inhibitors and Substrates of Cytochrome P450 3A4 (AID 884; active means well fitted curve in the direction sought with a large enough effect; an effect the other way counts as inactive or inconclusive; further: nearly all actives have a fitted effect of over 50% in size; further: potency means the concentration at half of the fitted maximal effect); conditions: recombinant CYP3A4, Luciferin-PPXE luminescence; series mostly up to 57.1 µM
Procedure, shortened: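 Luminescent readout of luciferin produced by CYP3A4 (20 nM) dealkylation of Luciferin-PPXE, 25 uM (its KM). NADPH-driven reaction ran 60 min at RT after 10 min compound preincubation; data scaled to 57 uM ketoconazole as 100% inhibition.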

[2] = MultiTox-Fluor Cytotoxicity Assay - LYMP1-001 - Live Cells (AID 947; active means well fitted curve in the direction sought with a large enough effect; an effect the other way counts as inactive or inconclusive;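 further: 0% = DMSO only and full inhibition = tetraoctylammonium bromide control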); conditions: LYMP1-001 lymphoblastoid cells, live-cell protease fluorescence viability; series mostly up to 92.2 µM
[3] = MultiTox-Fluor Cytotoxicity Assay - LYMP1-002 - Dead Cells (AID 960; active means well fitted curve in the direction sought with a large enough effect; an effect the other way counts as inactive or inconclusive;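 further: 0% = DMSO and 100% = tetraoctylammonium bromide; nearly all actives have a fitted effect of over 60% in size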); conditions: LYMP1-002 lymphoblastoid cells, dead-cell protease fluorescence; series mostly up to 46.1 µM
Procedure, shortened: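 Cells were plated, rested 5 hr, then treated with compound dilution series for 16 hr at 37 C. After adding substrate reagent and 60 min at room temperature, dead-cell protease fluorescence gave concentration-response curves fitted by the Hill equation.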

[4] = target: Estrogen receptor (Homo sapiens) (UniProt P03372); assay: qHTS assay for small molecule antagonists of estrogen receptor alpha signaling (AID 588513; active means well fitted curve in the direction sought with a large enough effect in the signal ratio, with a control signal flat, not every such curve was filed as active; the % refers to the signal ratio; further: on the % scale 0 is the no-effect control and ±100 the full control effect); conditions: ER-alpha-UAS-bla HEK293, beta-lactamase ratio, antagonist mode; series mostly up to 76.9 µM
Procedure, shortened: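 Cells were plated at 5000/well and incubated 4 h at 37 C. Compounds were added as 1:2 dilution series, duplicates. 17-beta-estradiol (0.5nM final) was added for 18 h before CCF4 detection.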

[5] = target: Estrogen receptor (Homo sapiens) (UniProt P03372); assay: qHTS assay for small molecule agonists of estrogen receptor alpha signaling (AID 588514); conditions: ER-alpha-UAS-bla HEK293, beta-lactamase ratio, 18 h; series mostly up to 76.8 µM; further: nearly all actives have a fitted effect of over 70% in size; further: potency means the concentration at half of the fitted maximal effect;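 on activation: 0% = vehicle only and 100% = reference agonist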
Procedure, shortened: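 Efficacy is expressed against 20 nM 17-beta-estradiol (100%) and DMSO basal (0%); EC50 from Hill equation. Assay: beta-lactamase reporter in ER-alpha-UAS-bla HEK 293 cells, 18 h compound incubation, CCF4 detection.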

[6] = target: Glucocorticoid receptor (Homo sapiens) (UniProt P04150); assay: qHTS assay for small molecule agonists of glucocorticoid receptor signaling (AID 588532; active means well fitted curve in the direction sought with a large enough effect in the signal ratio, with a control signal flat; the % refers to the signal ratio;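 further: 100% = dexamethasone at 0.1 µM and 0% = DMSO only wells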); conditions: HeLa MMTV-bla, beta-lactamase ratio, agonist, 18 h; stronger effect = higher value; percent of dexamethasone control, DMSO zero
Procedure, shortened: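 Titration series, up to 92 uM, applied to GRE-bla HeLa cells for 18 h at 37 C. Detection by CCF4 FRET substrate after 2 h at RT.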

[7] = target: Peroxisome proliferator-activated receptor gamma (Homo sapiens) (UniProt P37231); assay: qHTS assay for small molecule agonists of peroxisome proliferator-activated receptor gamma signaling (AID 588536; active means well fitted curve in the direction sought with a large enough effect in the signal ratio, with a control signal flat, not every such curve was filed as active; the % refers to the signal ratio;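 further: 0% = DMSO basal wells and 100% = rosiglitazone at 2 µM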); conditions: HEK293 PPARg-UAS-bla, beta-lactamase ratio, 16 h, percent of rosiglitazone response, DMSO as zero; series mostly up to 76.7 µM
Procedure, shortened: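 Cells were plated and held 6–6.5 h at 37 C, then compounds were added as a titration series. After a further 16 h, CCF4 dye was loaded for 2 h at room temperature and emission at 460/530 nm recorded.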

[8] = qHTS assay for small molecule agonists of retinoid X receptor alpha signaling (AID 588544); conditions: HEK293T RXRa-UAS-bla, beta-lactamase reporter, 18 h; 530 nm emission
[9] = target: Thyroid hormone receptor beta (Homo sapiens) (UniProt P10828); assay: qHTS assay for small molecule antagonists of thyroid hormone receptor beta signaling (AID 588547; active means well fitted inhibition curve with a large enough effect in the signal ratio, with a control signal flat, not every such curve was filed as active; the % refers to the signal ratio;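 further: cells stimulated with 0.4 nM T3 agonist during compound exposure; on the % scale 0 is the no-effect control and ±100 the full control effect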); conditions: TR-UAS-bla HEK293, beta-lactamase ratio, antagonist mode, 18 h
Procedure, shortened: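 TR-UAS-bla GripTite HEK293 cells in 2% charcoal/dextran FBS medium were preincubated 4 h at 37 C, given compound (0.59 nM to 92 uM) plus 0.4 nM T3 (final) for 18 h, then CCF4 for 2 h at RT; Hill fit gave IC50.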

[10] = target: Tumor necrosis factor (Homo sapiens) (UniProt P01375); assay: qHTS assay to identify small molecules that stimulate Tumor Necrosis Factor-alpha (TNF-alpha) secretion (AID 651757; active means well fitted curve in the direction sought with a large enough effect in the signal ratio; the % refers to the signal ratio; further: 0% is about no effect); conditions: Human cells, HTRF 665/615 ratio; series mostly up to 92.2 µM
Procedure, shortened: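 Human monocytic THP-1 cells are plated, treated with compound and held at 37 C for 17 hrs. Labeled anti-TNF-alpha antibody mixture is then added; after 3 hr at room temperature, TR-FRET signal reports secreted TNF-alpha.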

[11] = qHTS assay for environmental chemicals that activate the Aryl hydrocarbon Receptor (AhR) signaling pathway (AID 651777; active means well fitted curve in the direction sought with a large enough effect; an effect the other way counts as inactive or inconclusive; further: nearly all actives have a fitted effect of over 15% in size; further: potency means the concentration at half of the fitted maximal effect; on activation: % of control where 0% means no effect); conditions: 1A2-DRE human hepatoma cells, luciferase, 24 h; activation: stronger effect = higher value
Procedure, shortened: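 Luminescence read-out: One-Glo added for 30 min at RT after 24 hr compound treatment (37 C, 5% CO2) of human hepatoma cells expressing a DRE/CYP1A2 promoter–luciferase reporter; increased signal indicates AhR activation.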

[12] = target: Nuclear receptor ROR-gamma (Homo sapiens) (UniProt P51449); assay: qHTS assay for small molecule antagonists of the retinoid-related orphan receptor gamma (ROR-gamma) signaling pathway (AID 651802; active means well fitted curve in the direction sought with a large enough effect; an effect the other way counts as inactive or inconclusive;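 further: CHO cells with doxycycline-induced ROR-gamma expression; on the % scale 0 is the no-effect control and ±100 the full control effect; nearly all actives have a fitted effect of over 60% in size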); conditions: ROR-gamma antagonist cell reporter assay; series mostly up to 92.2 µM
Procedure, shortened: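 Steps: cells dispensed; compound or DMSO transferred by pin tool; doxycycline added to induce the ROR response element-driven luciferase; plates held 16hr at 37C; ONE-Glo added and luminescence measured.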

[13] = qHTS assay for small molecule antagonists of the retinoid-related orphan receptor gamma (ROR-gamma) signaling pathway - cell viability counter screen (AID 720652; active means well fitted curve in the direction sought with a large enough effect in the repeat runs; an effect the other way counts as inactive or inconclusive;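 further: compound exposure lasted 16 hr before ATP read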; further: potency means the concentration at half of the fitted maximal effect); conditions: RORgamma reporter cell line viability counter screen; series mostly up to 92.2 µM
Procedure, shortened: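 Steps: seed CHO cells bearing TET-inducible ROR and ROR response element-luciferase; rest 5 hr at 37 C; add compound, then doxycycline; incubate 16 hr; add CellTiter-Glo and read luminescence as ATP-based viability.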

[14] = target: Nuclear receptor subfamily 1 group I member 2 (Rattus norvegicus) (UniProt Q9R1A7); assay: qHTS assay for small molecule activators of the rat pregnane X receptor (rPXR) signaling pathway (AID 651751; call rule not given here; further: 0% is about no effect); conditions: rPXR reporter cells, luciferase (One-Glo), 24 h
[15] = target: Vitamin D3 receptor (Homo sapiens) (UniProt P11473); assay: qHTS assay for small molecule antagonists of vitamin D receptor signaling (AID 588541); conditions: HEK293T VDR-UAS-bla, beta-lactamase ratio, antagonist mode; series mostly up to 76.7 µM;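 further: receptor activated by calcitriol during compound treatment; on the % scale 0 is the no-effect control and ±100 the full control effect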
Procedure, shortened: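 VDR-UAS-bla HEK293T cells (2000/well, 2% charcoal-stripped FBS) were treated with titrated compounds plus 1-alpha,25-dihydroxyvitamin D3 (50 nM or 3 nM final) for 16 h at 37 C. CCF4 beta-lactamase fluorescence was read; Hill fits gave IC50.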

[16] = target: Vitamin D3 receptor (Homo sapiens) (UniProt P11473); assay: qHTS assay for small molecule agonists of vitamin D receptor signaling (AID 588543); conditions: HEK293T VDR-UAS-bla, beta-lactamase ratio, 16 h; series mostly up to 76.8 µM;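 further: 0% = DMSO basal and 100% = reference agonist control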
Procedure, shortened: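 qHTS in agonist mode: compound titrations stimulate a VDR-driven β-lactamase reporter in HEK293T cells over 16 h at 37 °C. Response normalized to 50 nM 1α,25-dihydroxyvitamin D3 = 100%, DMSO = 0%; Hill fitting gives EC50 and maximal response.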

[17] = qHTS assay for small molecule activators of the p53 signaling pathway (AID 651743; active means well fitted activation curve with a large enough effect in the signal ratio, not every such curve was filed as active; the % refers to the signal ratio; further: % of control where 0% means no effect); conditions: HCT-116 p53RE-bla, beta-lactamase FRET ratio, 16 h; activation: stronger effect = higher value
Procedure, shortened: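 Agonist-mode quantitative HTS in HCT-116 cells carrying a p53-response-element beta-lactamase reporter; 16 h compound treatment at 37 C, then FRET substrate loading for 2 h at room temperature and fluorescence read.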

[18] = qHTS assay for small molecule disruptors of the mitochondrial membrane potential - 1 hr assay (AID 651754); conditions: series mostly up to 92.2 µM; further: nearly all actives have a fitted effect of over 35% in size; further: potency means the concentration at half of the fitted maximal effect
Procedure, shortened: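 Loss of mitochondrial potential shifts the cationic dye from red mitochondrial aggregates to green cytoplasmic monomers. Cells (HepG2) are treated with compound for 1 hr before a 30 min dye incubation at 37C.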

[19] = qHTS assay for small molecule disruptors of the mitochondrial membrane potential - 5 hr assay (AID 651755); conditions: JC-1-type ratio dye; series mostly up to 92.2 µM; further: nearly all actives have a fitted effect of over 40% in size; further: potency means the concentration at half of the fitted maximal effect
Procedure, shortened: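 Seed HepG2 overnight, add compound, incubate 5 hr at 37C and 5% CO2, stain 30 min with Mito-MPS, then measure monomer (490/535 nm) and aggregate (540/590 nm) fluorescence.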

[20] = qHTS assay for small molecule activators of the human pregnane X receptor (PXR) signaling pathway (AID 720659; call rule not given here; further: 0% is about no effect); conditions: DPX-2 HepG2 CYP3A4-luciferase, 24 h; series mostly up to 92.3 µM

Chain of Cytochrome P450 3A4 (Homo sapiens) (P08684 whole entry, looked up): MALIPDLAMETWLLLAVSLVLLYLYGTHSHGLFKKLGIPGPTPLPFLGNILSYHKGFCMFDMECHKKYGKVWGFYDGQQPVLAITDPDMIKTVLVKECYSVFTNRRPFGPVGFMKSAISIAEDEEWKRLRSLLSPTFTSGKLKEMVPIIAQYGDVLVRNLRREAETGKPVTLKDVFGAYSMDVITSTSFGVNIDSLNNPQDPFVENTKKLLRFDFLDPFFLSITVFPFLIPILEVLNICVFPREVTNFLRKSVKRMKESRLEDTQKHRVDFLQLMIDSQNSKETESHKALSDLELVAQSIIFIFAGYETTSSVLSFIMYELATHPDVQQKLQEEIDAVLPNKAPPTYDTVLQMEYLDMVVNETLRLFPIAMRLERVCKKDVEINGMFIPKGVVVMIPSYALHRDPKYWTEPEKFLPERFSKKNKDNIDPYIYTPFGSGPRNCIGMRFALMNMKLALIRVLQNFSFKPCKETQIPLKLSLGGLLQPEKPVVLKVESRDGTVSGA
Chain of Glucocorticoid receptor (Homo sapiens) (P04150 whole entry, looked up): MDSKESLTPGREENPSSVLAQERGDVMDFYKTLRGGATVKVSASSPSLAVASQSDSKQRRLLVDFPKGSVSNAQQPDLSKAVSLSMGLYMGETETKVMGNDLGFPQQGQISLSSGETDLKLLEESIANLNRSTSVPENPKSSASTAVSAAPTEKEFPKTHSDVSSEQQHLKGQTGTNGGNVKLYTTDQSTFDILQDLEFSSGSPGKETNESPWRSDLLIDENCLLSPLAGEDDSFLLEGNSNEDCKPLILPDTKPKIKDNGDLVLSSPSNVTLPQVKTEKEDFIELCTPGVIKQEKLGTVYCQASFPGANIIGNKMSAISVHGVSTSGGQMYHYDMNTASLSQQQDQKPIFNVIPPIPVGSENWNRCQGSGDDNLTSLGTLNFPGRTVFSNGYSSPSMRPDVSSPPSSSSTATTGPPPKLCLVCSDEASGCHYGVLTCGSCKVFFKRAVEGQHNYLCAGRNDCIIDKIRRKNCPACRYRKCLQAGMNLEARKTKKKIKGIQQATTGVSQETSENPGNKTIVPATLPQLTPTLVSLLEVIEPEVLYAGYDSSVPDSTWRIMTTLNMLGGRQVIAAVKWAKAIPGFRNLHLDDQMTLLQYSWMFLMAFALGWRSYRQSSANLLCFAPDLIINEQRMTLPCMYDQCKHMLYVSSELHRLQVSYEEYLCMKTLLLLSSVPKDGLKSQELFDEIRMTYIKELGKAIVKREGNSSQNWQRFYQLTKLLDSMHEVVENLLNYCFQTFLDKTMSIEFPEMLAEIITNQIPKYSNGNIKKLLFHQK
Chain of Tumor necrosis factor (Homo sapiens) (P01375 whole entry, looked up): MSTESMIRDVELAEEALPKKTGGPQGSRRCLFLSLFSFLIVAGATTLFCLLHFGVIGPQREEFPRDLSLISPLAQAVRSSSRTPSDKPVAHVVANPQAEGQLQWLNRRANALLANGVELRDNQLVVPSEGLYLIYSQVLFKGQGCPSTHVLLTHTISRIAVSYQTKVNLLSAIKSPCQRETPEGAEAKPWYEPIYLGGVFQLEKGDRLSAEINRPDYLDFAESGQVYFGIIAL
Chain of Nuclear receptor ROR-gamma (Homo sapiens) (P51449 whole entry, looked up): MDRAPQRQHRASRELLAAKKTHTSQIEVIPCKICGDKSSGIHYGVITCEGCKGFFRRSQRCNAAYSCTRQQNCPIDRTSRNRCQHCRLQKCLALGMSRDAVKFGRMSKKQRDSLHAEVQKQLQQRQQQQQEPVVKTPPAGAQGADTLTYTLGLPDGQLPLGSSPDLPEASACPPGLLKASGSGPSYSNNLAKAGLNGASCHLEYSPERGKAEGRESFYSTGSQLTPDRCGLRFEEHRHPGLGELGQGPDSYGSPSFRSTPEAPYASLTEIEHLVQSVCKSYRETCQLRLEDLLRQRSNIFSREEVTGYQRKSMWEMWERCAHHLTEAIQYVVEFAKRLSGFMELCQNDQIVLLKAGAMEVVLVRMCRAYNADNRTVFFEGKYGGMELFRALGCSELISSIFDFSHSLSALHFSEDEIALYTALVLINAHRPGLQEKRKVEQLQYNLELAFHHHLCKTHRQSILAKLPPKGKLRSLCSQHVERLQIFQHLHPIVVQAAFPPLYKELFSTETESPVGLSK
Chain of Nuclear receptor subfamily 1 group I member 2 (Rattus norvegicus) (Q9R1A7 whole entry, looked up): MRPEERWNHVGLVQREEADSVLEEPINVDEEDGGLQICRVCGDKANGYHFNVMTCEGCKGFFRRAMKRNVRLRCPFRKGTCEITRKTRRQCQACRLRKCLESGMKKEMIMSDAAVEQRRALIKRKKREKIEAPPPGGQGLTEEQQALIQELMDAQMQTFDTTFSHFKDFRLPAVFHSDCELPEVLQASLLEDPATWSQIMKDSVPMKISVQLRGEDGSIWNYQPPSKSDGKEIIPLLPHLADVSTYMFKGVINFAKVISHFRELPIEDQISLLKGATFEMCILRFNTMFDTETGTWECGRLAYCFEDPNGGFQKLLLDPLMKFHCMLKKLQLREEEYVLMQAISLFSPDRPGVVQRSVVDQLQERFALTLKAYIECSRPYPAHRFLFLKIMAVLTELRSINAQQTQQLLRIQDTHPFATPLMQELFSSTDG
Chain of Thyroid hormone receptor beta (Homo sapiens) (P10828 whole entry, looked up): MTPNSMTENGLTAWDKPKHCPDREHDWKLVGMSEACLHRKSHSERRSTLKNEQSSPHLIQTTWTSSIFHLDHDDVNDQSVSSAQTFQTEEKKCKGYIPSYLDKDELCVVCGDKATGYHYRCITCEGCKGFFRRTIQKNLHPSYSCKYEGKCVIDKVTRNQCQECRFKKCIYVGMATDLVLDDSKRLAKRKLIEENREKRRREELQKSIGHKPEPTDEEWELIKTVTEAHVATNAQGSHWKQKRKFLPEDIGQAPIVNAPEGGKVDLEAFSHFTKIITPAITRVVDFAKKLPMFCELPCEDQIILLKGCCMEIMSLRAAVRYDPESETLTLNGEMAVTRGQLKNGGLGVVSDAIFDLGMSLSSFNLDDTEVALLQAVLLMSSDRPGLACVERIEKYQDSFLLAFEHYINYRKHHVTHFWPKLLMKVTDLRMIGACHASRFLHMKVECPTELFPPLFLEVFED
Chain of Peroxisome proliferator-activated receptor gamma (Homo sapiens) (P37231 whole entry, looked up): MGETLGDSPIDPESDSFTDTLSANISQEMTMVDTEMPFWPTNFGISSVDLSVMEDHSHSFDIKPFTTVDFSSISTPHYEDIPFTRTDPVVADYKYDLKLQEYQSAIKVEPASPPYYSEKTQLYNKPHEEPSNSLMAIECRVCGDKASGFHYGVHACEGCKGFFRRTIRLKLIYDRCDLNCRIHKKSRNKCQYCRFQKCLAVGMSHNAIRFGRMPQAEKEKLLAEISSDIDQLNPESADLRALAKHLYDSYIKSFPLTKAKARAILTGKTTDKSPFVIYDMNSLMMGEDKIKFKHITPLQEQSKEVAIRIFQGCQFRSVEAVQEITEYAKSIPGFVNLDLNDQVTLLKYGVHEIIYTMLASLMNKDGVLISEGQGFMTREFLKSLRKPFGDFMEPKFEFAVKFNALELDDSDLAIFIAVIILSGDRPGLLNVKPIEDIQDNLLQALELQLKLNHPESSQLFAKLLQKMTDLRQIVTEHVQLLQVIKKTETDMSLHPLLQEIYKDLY
Chain of Estrogen receptor (Homo sapiens) (P03372 whole entry, looked up): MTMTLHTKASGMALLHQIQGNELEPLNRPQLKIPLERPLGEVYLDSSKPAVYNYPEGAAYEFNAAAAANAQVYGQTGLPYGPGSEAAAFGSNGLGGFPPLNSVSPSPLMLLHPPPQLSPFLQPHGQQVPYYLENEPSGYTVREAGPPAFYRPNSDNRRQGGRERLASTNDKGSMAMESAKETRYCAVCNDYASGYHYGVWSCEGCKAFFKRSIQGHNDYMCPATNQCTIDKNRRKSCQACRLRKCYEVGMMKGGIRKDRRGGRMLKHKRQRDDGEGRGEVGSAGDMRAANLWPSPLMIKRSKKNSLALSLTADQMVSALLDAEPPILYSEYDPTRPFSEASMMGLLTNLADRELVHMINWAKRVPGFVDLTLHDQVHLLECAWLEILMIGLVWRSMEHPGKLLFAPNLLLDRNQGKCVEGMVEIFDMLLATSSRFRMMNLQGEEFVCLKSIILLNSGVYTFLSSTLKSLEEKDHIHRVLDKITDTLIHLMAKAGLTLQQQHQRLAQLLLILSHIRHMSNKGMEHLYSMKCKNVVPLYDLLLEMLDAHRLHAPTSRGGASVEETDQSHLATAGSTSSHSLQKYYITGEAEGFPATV
Chain of Vitamin D3 receptor (Homo sapiens) (P11473 whole entry, looked up): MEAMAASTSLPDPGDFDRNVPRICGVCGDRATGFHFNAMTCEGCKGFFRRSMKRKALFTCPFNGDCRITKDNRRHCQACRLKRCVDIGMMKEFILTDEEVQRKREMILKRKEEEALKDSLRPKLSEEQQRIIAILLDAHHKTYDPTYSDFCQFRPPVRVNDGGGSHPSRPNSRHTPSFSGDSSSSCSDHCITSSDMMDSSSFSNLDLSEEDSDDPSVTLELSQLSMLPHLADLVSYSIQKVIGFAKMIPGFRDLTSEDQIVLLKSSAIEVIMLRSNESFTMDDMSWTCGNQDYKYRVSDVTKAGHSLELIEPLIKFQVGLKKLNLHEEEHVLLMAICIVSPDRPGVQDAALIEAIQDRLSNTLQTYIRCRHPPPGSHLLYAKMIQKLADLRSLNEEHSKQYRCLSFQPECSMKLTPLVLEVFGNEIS

O=C(O)c1ccccc1C(c1ccc(O)cc1)c1ccc(O)cc1
-8.41% and -22.6%: max response [8]
inactive: Potency [1] | Potency [2] | Potency [3] | Potency [4] | Potency [5] | activation [6] -2.81% and -6.49% | outcome [7] | activity change % (negative = inhibition) [9] 4.41% and 9.59% | outcome [10] | activation [11] 2.69% and 0.36% | Potency [12] | Potency [13] | max response [14] 0.601% and -3.77%

c1ccc2scnc2c1
-4.98%: max response [8]
inactive: Potency [1] | Potency [3] | Potency [4] | Potency [5] | activation [6] -6.61% | outcome [7] | outcome [15] | outcome [16] | activity change % (negative = inhibition) [9] 10.2% | activation [17] 0.66% | Potency [18] | Potency [19] | outcome [10] | activation [11] -0.642% | Potency [12] | Potency [13] | max response [14] -1.2% | outcome [20]

O[C@@H]([C@H](O)[C@@H](O)CBr)[C@@H](O)CBr
-11.8%: max response [8]
inactive: Potency [1] | Potency [2] | Potency [3] | Potency [4] | Potency [5] | outcome [7] | outcome [15] | outcome [16] | activity change % (negative = inhibition) [9] -6.77% | activation [17] 4.39% | Potency [19] | outcome [10] | activation [11] 0.0467% | Potency [12] | Potency [13] | max response [14] 0.919% | outcome [20]

Cc1ccc(N)c([N+](=O)[O-])c1
-17.4% and -9.33%: max response [8]
inactive: Potency [1] | Potency [3] | Potency [4] | Potency [5] | activation [6] 2.77% and 13.2% | outcome [7] | outcome [15] | outcome [16] | activity change % (negative = inhibition) [9] -3.23% | Potency [18] | Potency [19] | outcome [10] | activation [11] 2.83% and 1.74% | Potency [13] | max response [14] -2.15% and -2.21%

COc1ccc2nc(N)sc2c1
-6.78% and -2.22%: max response [8]
inactive: Potency [2] | Potency [3] | Potency [4] | Potency [5] | activation [6] -7.22% and -9.63% | outcome [7] | outcome [15] | outcome [16] | activity change % (negative = inhibition) [9] -0.575% and 14.1% | Potency [18] | Potency [19] | Potency [12] | Potency [13]

Cc1ccc([N+](=O)[O-])c(C)c1
inactive: Potency [1] | Potency [2] | Potency [3] | Potency [4] | Potency [5] | activation [6] -4.65% and 0.746% | outcome [7] | outcome [15] | outcome [16] | activity change % (negative = inhibition) [9] -7.14% and -11% | activation [17] 0.814% and -2.3% | Potency [18] | Potency [19] | outcome [10] | activation [11] -0.465% and 2.75% | Potency [12] | Potency [13] | max response [14] 3.04% and -0.0498% | outcome [20]
-5.33% and -0.658%: max response [8]

Nc1nc(-c2ccc(Cl)c(Cl)c2)c(-c2ccncc2)s1
active: Potency [1] 794 nM

O=C1c2ccccc2C(=O)C1c1ccc2ccccc2n1
16.7%: max response [8]
active: Potency [1] 2510 nM | Potency [5] 1000 nM | Potency [18] 944 nM | Potency [19] 1680 nM | Potency [11] 39.8 µM and 7.08 µM | Potency [13] 33500 nM
inactive: Potency [2] | Potency [3] | Potency [4] | activation [6] -2.81% and -4.97% | outcome [7] | outcome [15] | outcome [16] | activity change % (negative = inhibition) [9] -15.6% | activation [17] 5.56% and 14%

CCC(O)OC(O)CC (stereo unspecified)
-2.11% and -3.85% and -13.7%: max response [8]
inactive: Potency [1] | Potency [2] | Potency [3] | Potency [4] | Potency [5] | activation [6] 1.96% and -2.19% and -0.591% | outcome [7] | outcome [15] | outcome [16] | activity change % (negative = inhibition) [9] -5.47% [middle of 4 runs] | activation [17] 0.0103% [middle of 4 runs] | Potency [18] | Potency [19] | outcome [10] | activation [11] 0.464% [middle of 4 runs] | Potency [13] | max response [14] -0.225% [middle of 4 runs] | outcome [20]

COc1c2ccoc2cc2oc(=O)ccc12
inactive: Potency [2] | Potency [3] | Potency [4] | Potency [5] | activation [6] 3.88% | outcome [15] | outcome [16] | activity change % (negative = inhibition) [9] 16.2% | activation [17] 6.05% | Potency [18] | Potency [19] | outcome [10] | activation [11] 1.47% | Potency [12] | Potency [13] | max response [14] 2.12% | outcome [20]

CCCCCCCCCCCCCCC1CO1 (stereo unspecified)
-14.5% and -12.1%: max response [8]
inactive: Potency [1] | Potency [2] | Potency [4] | Potency [5] | activation [6] 1.74% and -2.57% | outcome [7] | outcome [15] | outcome [16] | activity change % (negative = inhibition) [9] 8.79% | activation [17] 0.526% and -2.5% | outcome [10] | activation [11] 0.108% and 0.658% | Potency [12] | Potency [13] | max response [14] -5.5% and 2.15% | outcome [20]
